From PubChem BioAssay (NCI)
About 83,000 compounds went through this panel and 20% of them were active in at least one assay; those are over-represented in the sample as a whole.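 Cell lines were cultured in 96-well plates, exposed to a single compound concentration, and assessed for percent growth 48 hours later.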 Active and inactive are the calls of the source.

system: EKVX NSCLC; assay: NCI-60 one-dose screen, 48 h (100 = growth as untreated, 0 = no growth, -100 = all killed); conditions: 10 µM unless noted
Protocol: Growth inhibition of the EKVX human Non-Small Cell Lung tumor cell line is measured as a screen for anti-cancer activity. Cells are grown in 96 well plates and exposed to the test compound for 48 hours. Compounds are tested at a single concentration, which is 10^-5 M for most compounds. The reported endpoint is percent growth (GI% or GIPRCNT), where numbers from 0 - 100% represent growth inhibition, and numbers from -100% - 0 represent cell death. For example, a value of 40 represents 60% growth inhibition. A value of 0 means no net growth occurred over the course of the experiment. A value of -40 indicates 40% of cells at the beginning of the experiment died by the end of the experiment. A value of -100 means all cells are dead at the end of the experiment.
NCI-60 Human Tumor Cell Lines Screen was performed using the standard one-dose NCI protocol, which is described in more detail at https://dtp.cancer.gov/discovery_development/nci-60/default.htm.
Compounds with GIPRCNT values below 10 were considered active. Activity score was based on GIPRCNT using the following formula: […]
Score is 0 for GIPRCNT values of 100 or above, 50 for GIPRCNT values of 0, and 100 for GIPRCNT values of -100.

| SMILES | growth |
| --- | --- |
| NC(N)=N/N=C/c1ccc(Cl)cc1 | 64.2% (inactive) |
| CNC1=C([N+](=O)[O-])C(c2ccccc2O)C(C#N)=C(c2cccs2)O1 (stereo not given) | 97.2% (inactive) |
| COc1ccc(C2c3cccn3-c3ccccc3N2C(C)=O)cc1 (stereo not given) | 85.9% (inactive) |
| COc1ccc(-c2nn(C(=O)NCCN(C)C)cc2-c2ccncc2)cc1Cl | 43.4% (inactive) |
| CN1C(=O)N(C)C2C1NN=c1s/c(=C\c3ccc(C(F)(F)F)cc3)c(=O)n12 (stereo not given) | 45.2% (inactive) |
| CCOC(=O)c1cnc(SCC)nc1SC#N | 99.8% (inactive) |
| O=C(/C=C/c1ccccc1Br)c1cccc(OCCCCOc2cccc(C(=O)/C=C/c3ccccc3Br)c2)c1 | 102% (inactive) |
| COc1ccc(C(=O)OC2C(OC3C(O)COC(O[C@H]4C[C@H]5[C@@H]6CC=C7C[C@@H](O)CC[C@]7(C)[C@H]6CC[C@]5(C)[C@H]4[C@H](C)C(=O)CCC(C)C)C3OC(N)=O)OCC(O)C2O)cc1 (stereo not given in full) | 19.5% (inactive) |
| COc1ccc(/C=C/c2nc3ccccc3c(=O)n2-c2ccc(C#Cc3ccc(C(C)(C)C)cc3)cc2C)c(OC)c1 | 85.1% (inactive) |
| COc1ccc(/C=C(\C#N)c2cc(OC)c(OC)c(OC)c2)cc1 | 54.7% (inactive) |
| CCCCCCCCCCCCCCCCCC(=O)OCCCCCCCCCCCCC | 106% (inactive) |
| CC(C)C/C=C/C=C/C(=O)N[C@@H](CC(N)=O)C(=O)N[C@@H]1C(=O)N[C@H](c2ccc(O)cc2)C(=O)N[C@H](CCCN)C(=O)N[C@H]([C@@H](C)O)C(=O)N[C@H](c2ccc(O)cc2)C(=O)N[C@H](c2ccc(O)cc2)C(=O)N[C@H]([C@H](C)O)C(=O)N[C@H](Cc2ccccc2)C(=O)N[C@H](CCCN)C(=O)N[C@H](c2ccc(O[C@H]3O[C@@H](CO)[C@@H](O)[C@@H](O)[C@H]3O[C@@H]3O[C@H](CO)[C@H](O)[C@H](O)[C@@H]3O)cc2)C(=O)N[C@H]([C@H](C)O)C(=O)N[C@H](c2ccc(O)cc2)C(=O)NCC(=O)N[C@H](CC(C)C)C(=O)N[C@H](C)C(=O)N[C@H](c2ccc(O)c(Cl)c2)C(=O)O[C@@H]1C(N)=O | 92.7% (inactive) |
| O=c1c2cc(Br)cc(Br)c2nc(-c2ccc(Cl)cc2)n1/N=C\c1ccccc1F | 63.7% (inactive) |
| CCCCCCCCCCCCCCCCCC(=O)[O][Sn]([CH2]CCC)([CH2]CCC)[CH2]CCC | -40.1% (active) |
| CCN1C(=O)N(CC)C2C1NN=c1s/c(=C\c3ccc(Br)cc3)c(=O)n12 (stereo not given) | 38.2% (inactive) |
| C=C1C(=O)O[C@H]2[C@H]1CC/C(COC(=O)NCc1[nH]nc3ccccc13)=C\CC[C@@]1(C)O[C@@H]21 | 50.1% (inactive) |
| Nc1c(C(=O)Nc2ccccc2)sc2nc3c(cc12)C(=O)CCC3 | 84.6% (inactive) |
| O=c1nc(-c2ccccc2)c2cc(-c3ccc(N4CCOCC4)cc3)ccc2[nH]1 | 89.8% (inactive) |
| CC1(C)CN(CCNc2nccc(-c3c(-c4cccc(O)c4)nc4sccn34)n2)S(=O)(=O)N1 | 108% (inactive) |
| O=C(/C=C/c1ccccc1)c1c[nH]c2ccccc2c1=O | 36.3% (inactive) |

| SMILES | growth |
| --- | --- |
| CS(=O)(=O)c1ccc(C(=O)N/N=C/c2ccc3c(c2)OCO3)cc1 | 100% (inactive) |
| O=C(CCCN1CCC(O)(c2ccc(Br)cc2)CC1)c1ccc(F)cc1 | 91% (inactive) |
| O=C1/C(=C/N2N=C(c3ccc(Cl)cc3)CC2c2ccccc2O)SC(=S)N1c1cccc(C(F)(F)F)c1 (stereo not given) | 52.5% (inactive) |
| CC(=O)N1N=C(C2C(=O)N(C)C(=O)N(C)C2=O)CC1c1ccccc1C(=O)O (stereo not given) | 105% (inactive) |
| C[Si](C)(C)C(c1ccccc1)c1ccccc1 | 109% (inactive) |
| COc1cc(C2CC(c3ccccc3)=NN2C=O)ccc1Oc1ccnc2cc(Cl)ccc12 (stereo not given) | 33.5% (inactive) |
| O=C(NNC(=O)c1cccc(Cl)c1)c1ccccc1 | 103% (inactive) |
| O=C(/C=C/c1ccco1)c1ccccc1O | 104% (inactive) |
| O=P(O)(O)C(O)(Cc1cccnc1)P(=O)(O)O | 103% (inactive) |
| COc1ccccc1/C=C/C(=O)CCC(=O)O | 105% (inactive) |
| CC1=C(O)C(=O)CC1 | 96.2% (inactive) |
| Brc1ccsc1Br | 114% (inactive) |
| CS(=O)(=O)c1ccc(Cl)c([N+](=O)[O-])c1 | 104% (inactive) |
| CCOC(=O)C#Cc1c(C(=O)OCC)nnn1[C@@H]1O[C@H](COC(C)=O)[C@@H](OC(C)=O)[C@H]1OC(C)=O | 103% (inactive) |
| O=C(Nc1cccc(C2=NCCN2)c1)c1ccc(N=Nc2ccc(C(=O)Nc3cccc(C4=NCCN4)c3)cc2)cc1 | 62.6% (inactive) |
| CC1CCCN(CCCCOc2ccc(-c3ccc(C#N)cc3)cc2)C1 (stereo not given) | 88.9% (inactive) |
| COc1ccc(CNc2c3ccccc3nc3ccccc23)cc1F | 26.1% (inactive) |
| COc1ccc(Cl)cc1Nc1nc(C(F)(F)F)ccc1C(=O)NN | 27.9% (inactive) |
| CCOC(OCC)c1cnc2nc(NC(C)=O)[nH]c(=O)c2n1 | 109% (inactive) |
| Cc1ccc(NC(=O)c2cc(NCc3cc(O)ccc3O)ccc2O)cc1 | 98.7% (inactive) |
